We go through 15 molecules from PubChem BioAssay (NCI).

The panel holds about 83,000 compounds, 20% with a hit somewhere; the sample as a whole holds those more often.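 Growth was measured after 48 h exposure to one concentration of compound in 96-well plates. Values under 10 count as active.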 Unmarked numbers belong to inactive results. Active and inactive are the calls of the source.

Test systems include NCI-H23 lung; NCI-H226 lung; NCI-H322M lung; HOP-62 NSCLC; NCI-H460 lung; HOP-92 NSCLC; NCI-H522 lung; A549/ATCC NSCLC; COLO 205 colon; 786-0 renal.
Common to all, as to assay: NCI-60 one-dose screen, 48 h (100 = growth as untreated, 0 = no growth, -100 = all killed)
Common to all, as to details: 10 µM unless noted

As for `COc1ccc(-c2cc(-c3cccnc3)nc3sc4c(=O)n(-c5ccc(C)cc5)nnc4c23)cc1OC`, the growth was 98% in the test with NCI-H23 lung; 93% in the test with NCI-H226 lung; 97.6% in the test on NCI-H322M lung; 95.5% in the test with HOP-62 NSCLC; 100% with NCI-H460 lung; 74.4% with HOP-92 NSCLC. Moreover, the growth in the test on NCI-H522 lung was 101%; with A549/ATCC NSCLC it was 102%; in the test with COLO 205 colon, 102%.
In the case of `COc1cc(OC)c(/C=C/c2cc[n+](C)c3ccccc23)c(OC)c1`, the growth is 17.3% in the test with NCI-H23 lung; 23.1% in the test with NCI-H226 lung; 6.52% (active) in the test with NCI-H322M lung; 17.1% in the test on HOP-62 NSCLC; -10.8% (active) in the test on HOP-92 NSCLC; -35.3% (active) in the test on NCI-H522 lung. The growth in the test with A549/ATCC NSCLC was 8.24% (active); in the test on 786-0 renal it was 26.1%; with COLO 205 colon, -83.9% (active).
`COc1ccc(-c2cc(-c3cccnc3)nc3sc4c(=O)n(-c5ccc(C)cc5)cnc4c23)cc1OC`: the growth in the test on NCI-H23 lung is 95.7%; with NCI-H226 lung, 93.3%; with NCI-H322M lung, 92.4%; in the test on HOP-62 NSCLC, 98.4%; in the test on NCI-H460 lung, 101%; with HOP-92 NSCLC it was 63.6%. Further, the figures for the growth in the test on NCI-H522 lung, in the test on A549/ATCC NSCLC and with COLO 205 colon were 99.8%, 103% and 97.6%, respectively.
Regarding `CN1CCN(Cc2ccc(NC(=O)c3[nH]ncc3Nc3ncnc4sccc34)cc2)CC1`, the growth with NCI-H23 lung was -1.52% (active); in the test on NCI-H226 lung, 10.9%; in the test with NCI-H322M lung, 21.6%; in the test on HOP-62 NSCLC, 22.4%; in the test with NCI-H460 lung, 5.43% (active); in the test with HOP-92 NSCLC, -13.3% (active). The growth in the test on NCI-H522 lung is 14%; in the test with A549/ATCC NSCLC, 13.5%; in the test with COLO 205 colon, -8.12% (active).
On to `O=C1C2CC=CCC2C(=O)N1CNc1ccc(Cl)cc1` (stereo not given), for which the growth with NCI-H23 lung is 94.2%; in the test with NCI-H226 lung, 90.5%; with NCI-H322M lung, 92.2%; in the test on HOP-62 NSCLC it was 86.4%; in the test with NCI-H460 lung, 107%; in the test on HOP-92 NSCLC, 62.9%. Besides, the growth in the test with NCI-H522 lung was 74.7%; with A549/ATCC NSCLC, 93.6%; in the test on 786-0 renal it was 89.4%; in the test on COLO 205 colon it was 115%.
Regarding `Cc1cc(=O)oc2cc(Oc3nc(-c4ccc(Cl)cc4)cn4c(-c5ccc(Cl)cc5)cnc34)ccc12`, the growth in the test on NCI-H23 lung was 78.1%; with NCI-H226 lung it was 93%; with NCI-H322M lung, 95.9%; with HOP-62 NSCLC it was 99.7%; in the test with NCI-H460 lung, 93.3%; in the test with HOP-92 NSCLC, 91%. The growth in the test with NCI-H522 lung is 95.8%; in the test with A549/ATCC NSCLC, 101%; with COLO 205 colon it was 97.5%.
Regarding `O=C1NC(=O)C(CC(=O)n2c(-c3ccccc3)nc3ccccc32)C(=O)N1`, the growth in the test on NCI-H23 lung is 97.4%; in the test on NCI-H226 lung it was 97.7%; with NCI-H322M lung it was 100%; with HOP-62 NSCLC, 94.4%; in the test with HOP-92 NSCLC, 97.5%; with NCI-H522 lung, 93%. For the same molecule, the growth with A549/ATCC NSCLC is 101%; with 786-0 renal, 99.7%; in the test with COLO 205 colon, 118%.
As to `COc1cc(C2CC(=O)Nc3c2cnn3Cc2ccco2)cc2c1OCCO2` (stereo not given), the growth in the test with NCI-H23 lung is 96.6%; in the test with NCI-H226 lung it was 92.4%; with NCI-H322M lung it was 82.5%; in the test with HOP-62 NSCLC it was 88.3%; with HOP-92 NSCLC, 109%; in the test with NCI-H522 lung, 44.4%. Moreover, the figures for the growth in the test on A549/ATCC NSCLC, in the test with 786-0 renal and in the test on COLO 205 colon were 80.6%, 98% and 81.2%, respectively.
Consider `CN1CCN(Cc2ccc(NC(=O)c3[nH]ncc3Nc3ccnc4ccsc34)cc2)CC1`, for which the growth with NCI-H23 lung was 15.4%; in the test on NCI-H226 lung, 5.11% (active); in the test with NCI-H322M lung, 20%; in the test with HOP-62 NSCLC, 40.4%; with HOP-92 NSCLC, 76.2%; with NCI-H522 lung it was 47.2%. Besides, the figures for the growth in the test on A549/ATCC NSCLC and in the test on COLO 205 colon were 24.1% and 18.9%, respectively.
For the molecule `N#CC1=C(N)Oc2c(ccc3ccccc23)C1c1cccs1` (stereo not given), the growth with NCI-H23 lung is 18%; with NCI-H226 lung it was 40.9%; in the test on NCI-H322M lung it was 39.1%; with HOP-62 NSCLC, 25.5%; in the test on HOP-92 NSCLC it was 35.5%; in the test with NCI-H522 lung, -0.254% (active). Besides, the growth is 22.5% in the test on A549/ATCC NSCLC, 31.9% in the test on 786-0 renal and -54.9% (active) in the test with COLO 205 colon.
With `COc1cccc(/C=C\C(=O)c2ccccc2)c1`, the growth in the test on NCI-H23 lung was 86.7%; in the test with NCI-H226 lung it was 76.7%; in the test on NCI-H322M lung, 85%; in the test with HOP-62 NSCLC it was 87%; with HOP-92 NSCLC, 87.6%; in the test with NCI-H522 lung it was 81.2%. In addition, the growth in the test with A549/ATCC NSCLC is 92.4%; with 786-0 renal, 74.4%; in the test with COLO 205 colon, 90.1%.
For `CCOC(=O)c1c2c(n3ccc(NC(=O)CCN4CCCCC4)cc13)C(=O)c1ncccc1C2=O`, the growth in the test on NCI-H23 lung was -55.2% (active); in the test with NCI-H226 lung it was 73.8%; in the test with NCI-H322M lung it was -77.4% (active); in the test on HOP-62 NSCLC, -74.5% (active); in the test on HOP-92 NSCLC it was 78.5%; in the test on NCI-H522 lung, 5.07% (active). For the same molecule, the figures for the growth in the test with A549/ATCC NSCLC, with 786-0 renal and with COLO 205 colon were -70.1% (active), 19.4% and -71.8% (active), respectively.
Regarding `Nc1nc2ccc(-c3nc4ccc5[nH]ncc5c4c4c3CCC4)cc2s1`, the growth is 24.2% in the test with NCI-H23 lung; 22.7% in the test on NCI-H226 lung; 25.8% in the test on NCI-H322M lung; 3.53% (active) with HOP-62 NSCLC; -4.3% (active) in the test on HOP-92 NSCLC; -29.4% (active) in the test with NCI-H522 lung. The growth was 32.2% in the test with A549/ATCC NSCLC, 25.6% with 786-0 renal and -2.69% (active) in the test with COLO 205 colon.
On to `Cn1c(=O)c2c(ncn2CC[N+](C)(C)C)n(C)c1=O`, for which the growth with NCI-H23 lung was 99.9%; with NCI-H226 lung, 93.2%; in the test on NCI-H322M lung, 101%; in the test with HOP-62 NSCLC, 92%; with HOP-92 NSCLC, 110%; with NCI-H522 lung, 80.7%. The growth is 91.7% with A549/ATCC NSCLC, 108% with 786-0 renal and 103% in the test with COLO 205 colon.
Consider `CN1CCN(Cc2ccc(NC(=O)c3cncc(C#Cc4cncc5nccnc45)c3)cc2C(F)(F)F)CC1`, for which the growth with NCI-H23 lung is 33.8%; with NCI-H226 lung, 5.97% (active); in the test with NCI-H322M lung it was 43.6%; in the test on HOP-62 NSCLC, 53.5%; with HOP-92 NSCLC, -11.9% (active); in the test with NCI-H522 lung, 43.8%. For the same molecule, the growth with A549/ATCC NSCLC was 70.8%; in the test on 786-0 renal it was 73.1%; in the test on COLO 205 colon, 2.52% (active).
